# Source: PubChem
# Only some compounds are listed: those with a hit (about 3.5% of all), similar ones and a draw of the others.
# TEAD-YAP inh: TEAD-YAP interaction inhibition; AID 1259422; 640,000 compounds, 1.4% hits; HEK-TIYL cells, TEAD-Gal4/YAP UAS-luciferase luminescence; inhibition, % at 9.12 µM; in the data active = inhibition above about 32%;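 note: 0% = median of test compound wells and 100% = reference inhibitor wells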
# MITF inh: inhibitors of human MITF; inhibition, % at 2.6 µM; 650,000 compounds, 0.91% hits; AlphaScreen MITF homodimerization, bead proximity signal; in the data active = inhibition above about 50%;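 note: 0% = vehicle wells with protein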
# FBW7 activator: activators of human E3 ligase FBW7 | Q969H0 | AlphaScreen FBW7–phospho-cyclin E peptide binding, activator screen | normalized activity (activation), % at 26.1 µM | 650,000 compounds, 0.13% hits; in the data active = normalized activity above about 1.9%;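 note: purified mutant Fbw7 with reduced substrate affinity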
# GPR151 activ: activates the human receptor GPR151. Q8TDV0. PathHunter beta-arrestin GPR151 cells, luminescence. activation, % at 11.2 µM. 650,000 compounds, 1% hits; in the data active = activation above about 4.9%;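 note: 0% = median of compound wells and 100% = cells with positive control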
# Target sequence (Q8TDV0 whole entry, looked up): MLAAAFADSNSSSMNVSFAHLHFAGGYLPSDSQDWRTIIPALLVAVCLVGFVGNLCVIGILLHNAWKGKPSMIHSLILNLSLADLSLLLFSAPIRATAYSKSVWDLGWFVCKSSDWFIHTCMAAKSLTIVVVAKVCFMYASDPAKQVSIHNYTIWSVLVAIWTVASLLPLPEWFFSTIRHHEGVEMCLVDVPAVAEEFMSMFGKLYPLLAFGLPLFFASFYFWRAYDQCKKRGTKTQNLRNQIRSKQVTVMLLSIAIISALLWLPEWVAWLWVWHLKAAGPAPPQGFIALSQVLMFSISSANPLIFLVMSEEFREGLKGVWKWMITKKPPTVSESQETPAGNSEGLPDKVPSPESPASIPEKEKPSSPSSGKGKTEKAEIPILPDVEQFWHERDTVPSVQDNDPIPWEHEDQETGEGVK
# GPR151 confirm: human GPR151 activation, confirmation screen. AID 1508609. GPR151 PathHunter beta-arrestin cells, luminescence, 90 min; % of EA-reagent control over plate median. 6,700 tested, under 10 active. activation, % at 11.2 µM. shares compounds with GPR151 activ;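 active = mean percent activation across replicates above the confirmation screen cutoff of 4.91%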
# GPR119 ag: activates human GPR119 in a GPR151 counter-screen; shares compounds with GPR151 activ; GPR119 PathHunter beta-arrestin cells, luminescence, 90 min; 0 = compound-well median, 100 = enzyme-acceptor control; activation, % at 11.2 µM; 6,700 compounds, 0.3% hits; AID 1508611;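 active = mean percent activation in the counterscreen above 29.09%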;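 note: counterscreen on off-target GPR119 to flag nonselective hits from the GPR151 activator screen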
# An asterisk follows results filed as active; / = not tested or not shown; ! = a repeat was not active.
SMILES,TEAD-YAP inh,MITF inh,FBW7 activator,GPR151 activ,GPR151 confirm,GPR119 ag
Cc1ccc(-c2nc(C3CCCN3C(=O)CCCC(=O)O)n3ccccc23)cc1 (stereo not drawn),-13,4,-1,5.5*,0,-2
CCN1CCN(S(=O)(=O)c2ccc3c(c2)SCC(=O)N3)CC1,7,-2,0,1,/,/
Cc1ccc(C)c(OCC(=O)O/N=C(\N)c2ccc(I)cc2)c1,3,-14,0,5.5*,0,-2
CCN(CC)S(=O)(=O)c1ccc2c(c1)c(=O)c(C(=O)N(C)CCC#N)cn2C,-18,7,0,6.1*,0,-3
CCOC(=O)N1CCN(CC(O)COc2ccc([N+](=O)[O-])cc2)CC1 (stereo not drawn),-4,-12,0,5.4*,1,19
CCOc1ccc(/C=C2\SC(=S)N(CC(=O)Nc3ccc(O)cc3)C2=O)cc1,0,2,0,5.7*,2,6
CCOC(=O)CSc1nc(N)c2c3c(sc2n1)CCCC3,-8,-3,1,13*,-1,0
CCN(CC)C(=O)c1cc(-c2ccc(Cl)cc2Cl)on1,-77,13,0,0,/,/
CC1(C)CC2CC(C)(CN2C(=O)CSc2nnc(-c3ccc4c(c3)OCO4)o2)C1 (stereo not drawn),0,-4,0,0,/,/
Cn1ncc2c(N3CCOCC3)nc(NCc3ccco3)nc21,-2,17,0,5.4*,0,-3
COc1ccc(C2=NN(C(=O)c3ccccc3)C(c3cccc([N+](=O)[O-])c3)C2)cc1 (stereo not drawn),-7,1,0,-1,/,/
CCOC(=O)CSc1nnc2n(Cc3ccccc3)c(=O)c3c4c(sc3n12)CC(C(C)(C)C)CC4 (stereo not drawn),1,-1,0,0,/,/
CC(C)CC(N=Cc1c(O)c2ccccc2oc1=O)C(=O)O (stereo not drawn),-6,-5,0,5.5*,0,11
CS(=O)(=O)N1CCN(c2ccc(C(=O)N3CCOCC3)cc2[N+](=O)[O-])CC1,5,13,1,7.6*,0,1
O=C1CCN(C(=O)c2n[nH]c3c2CCC3)CCN1Cc1cccc(C(F)(F)F)c1,6,-2,0,-1,/,/
CC(O)CCC(=O)N/N=C/c1cc([N+](=O)[O-])ccc1O (stereo not drawn),3,7,-2,10*,0,0
CS(=O)(=O)NNC(=O)c1cccc(Br)c1,6,13,0,0,/,/
CCN(CC)c1ccc(C(=O)Nc2cc(C(=O)Nc3cc(OC)c(OC)c(OC)c3)ccc2N2CC3CC(C2)c2cccc(=O)n2C3)cc1 (stereo not drawn),-12,1,0,0,/,/
O=C1NC(c2cccnc2)C(C(=O)c2cccs2)=C1O (stereo not drawn),0,27,0,6.1*,-1,-12
NC(N)=NC(N)=Nc1cccc(Cl)c1,4,-4,0,10*!,-1,-10
COc1ccc(-n2nc(C(=O)NCC(=O)Nc3ccc(OC)c(OC)c3)c3ccccc3c2=O)cc1Cl,31,13,0,6.3*,0,3
Cc1ccc(CNC(=O)c2ccc(-n3cccc3)cc2)cc1,-17,41,0,1,/,/
CCOC(=O)c1c(NC(=O)CSc2nnc(CNC(=O)c3ccc(OC)c(OC)c3)n2-c2cccc(C)c2)sc2c1CCCCC2,8,11,0,1,/,/
O=C1N[C@@H](Cc2c[nH]c3ccccc23)C(=O)N2CCN(C(=O)Oc3ccc(F)cc3)C[C@H]12,-11,-18,0,14*,0,26
N#C/C(=C/c1ccc(C(=O)O)cc1)C(=O)NCc1ccccc1,-2,3,0,0,/,/
SMILES,TEAD-YAP inh,MITF inh,FBW7 activator,GPR151 activ,GPR151 confirm,GPR119 ag
O=C(NCc1ccccc1)c1ccccc1NS(=O)(=O)c1cccc([N+](=O)[O-])c1,-2,2,0,4.9*,1,13
c1cncc(-c2cc(NCCCn3ccnc3)nc(-c3ccncc3)n2)c1,11,32,-1,-1,/,/
CCCCNC(=O)Cn1c(=O)n(-c2ccccc2)c(=O)c2sccc21,5,0,0,0,/,/
O=C(O)C1C2C=CC(O2)C1C(=O)Nc1ccc(Cl)c([N+](=O)[O-])c1 (stereo not drawn),-1,12,0,2,/,/
COC(=O)c1ccc(NC(=O)/C(=C/c2cccc([N+](=O)[O-])c2)NC(=O)C2CCCCC2)cc1,0,-2,0,0,/,/
COc1ccc(C(=O)Oc2ccc(/C=C/c3ccncc3)cc2)cc1OC,57*,13,0,5.2*,0,4
